Source: PubChem
Nrf2 ARE act: Nrf2 pathway activation | 410,000 compounds, 0.31% hits | Potency, µM (highest dose often 46.1 µM), without a hit: top-dose activation, most hits filed as activators | AREc32 ARE-luciferase reporter (MCF7-derived line), luminescence, 24 h | AID 624171; also: % of control where 0% means no effect; nearly all actives have a fitted effect of over 65% in size
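Steps: seed AREc32_Fluc cells (1000/well, 5% FBS OPTI-MEM); incubate overnight at 37 deg C; add 23 nL compound; incubate 24 hr; add Steady-Glo; hold 30 min RT; read luminescence.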
Epigenetic derep: epigenetic control regulation, reporter derepression | murine LDR cells, GFP reporter derepression, 30 h | 280,000 compounds, 0.2% hits | Potency, µM (doses to about 53.9 µM), without a hit: top-dose GFP activation, hits mostly activators; also: % of control where 0% means no effect; nearly all actives have a fitted effect of over 60% in size
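Murine LDR cells bearing a silenced CMV-driven GFP reporter were exposed to compound for 30 h at 37 C. After PBS washes, GFP-positive cells (20-120 um objects) counted by laser-scanning microplate cytometry.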
Nrf2 inh: inhibitors of Nrf2 signaling. A549 ARE-Fluc reporter, luciferase luminescence, 18-24 h. Potency, µM (highest dose often 46 µM), for inactives: top-dose activity change, negative = inhibition, usual class: inhibitors. 360,000 compounds, 2.1% hits. AID 504444; also: % is scaled to controls: 0 for no effect and ±100 for the full control effect; nearly all actives have a fitted effect of over 60% in size
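A549 ARE_Fluc cells, 5000/well, 5% FBS OPTI-MEM; compounds in dose-response, 18-24 h at 37 °C/5% CO2; CellTiter-Fluor viability read (Ex 405/Em 525), then BugLite luciferase luminescence = Nrf2 activity.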
PINK1 modulator: modulators of PINK1 expression; PINK1 immunofluorescence, high-content cytometry, 24 h; Potency, µM (series often up to 76.6 µM), for inactives: at the top dose activation (PINK1 increase), most hits filed as activators; 410,000 compounds, 0.2% hits; AID 624263; active = well fitted activation curve with a large enough effect; inconclusive = small, poorly fitted or top-dose-only effect; cell line not stated here; also: % of control where 0% means no effect; nearly all actives have a fitted effect of over 65% in size
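Decision-based qHTS: stable cells, 24 h exposure to five compound concentrations, CCCP as control. Fixed cells stained for PINK1 plus nuclear, mitochondrial and cell markers, cytometer read.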
A549 viability: counter-screen for Nrf2 inhibitors: cytotoxicity in A549 cells | A549 ARE-Fluc cells, CellTiter-Fluor viability, 18-24 h | Potency, µM (doses to about 46 µM), for the others: top-dose activity change, negative = cytotoxicity, most hits filed as inhibitors | 390,000 compounds, 0.16% hits | AID 504648; also: % is scaled to controls: 0 for no effect and ±100 for the full control effect
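A549 ARE-Fluc cells in 5% FBS OPTI-MEM, 5000 cells/well, rested 2 h then exposed to compounds in concentration-response for 18-24 h at 37 °C. Viability by CellTiter-Fluor fluorescence (Ex 405/Em 525) after 30 min; luciferase luminescence (BugLite, 15 min, RT) read afterwards.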
Starred values were filed as active, the others as inactive; ! = not confirmed by another sample; [ ] = remark or other dose. In the library only some 2.4% were active in any assay of this set; here they are far more common. Unless noted, calls follow the shape of the dose curve; as a rule, active = well fitted curve in the direction sought with a large enough effect; inconclusive = small, poorly fitted or top-dose-only effect, or another doubt; inactive = no such curve, though single readings can be large; an effect the other way counts as inactive or inconclusive. Potency is read from the fitted curve at half-maximal effect.

Screening COc1ccc(C2Nc3ccccc3C(=O)N2Cc2ccccc2)cc1COc1ccccc1OC (configuration not stated) returned Nrf2 inh -26.9% and A549 viability 1.5%.
COc1ccc(CCNC(=O)c2cc3c(s2)-c2ccccc2OC3)cc1OC was read as Nrf2 ARE act -0.1%, Epigenetic derep 0.0%, Nrf2 inh 23.1µM*, PINK1 modulator 14.4% and A549 viability 2.4%.
O=C(CC1SC(=Nc2cccc3ccccc23)N(Cc2ccccn2)C1=O)Nc1ccccc1Br (configuration not stated) was read as Nrf2 ARE act 3.9%, Epigenetic derep 1.1%, Nrf2 inh 5.17µM*, PINK1 modulator 2.0% and A549 viability -18.5%.
COc1ccc(C(NC(C)=O)c2cc(Cl)c3cccnc3c2O)cc1 (configuration not stated) was read as Nrf2 ARE act 0.5%, Nrf2 inh inconclusive, PINK1 modulator 3.5% and A549 viability -11.5%.
`Cc1cc(SCC(=O)c2cccs2)n2nc(C)c(-c3ccc(Cl)cc3)c2n1` gave Nrf2 ARE act 0.1%, Epigenetic derep 1.9%, Nrf2 inh 1.4%, PINK1 modulator 4.5% and A549 viability 7.8%.
Cc1ccc(Cn2ccsc2=NC(=O)COC(=O)c2ccc(NC(=O)CC#N)cc2)cc1 was read as Nrf2 ARE act 0.6%, Nrf2 inh 23.1µM*, PINK1 modulator 2.4% and A549 viability -14.5%.
For COc1ccc(Cl)cc1NC(=O)CSc1cn(CC(=O)N2CCCCCC2)c2ccccc12 the results were Nrf2 ARE act 0.5%, Epigenetic derep -1.5%, Nrf2 inh 25.9µM*, PINK1 modulator 2.1% and A549 viability -7.1%.
CCN(C(=O)C1CCCN(c2ncnc3c2nc2n3CCCCC2)C1)c1cccc(Cl)c1 (configuration not stated) was read as Nrf2 ARE act 2.3%, Epigenetic derep 0.1%, Nrf2 inh 14.6µM*!, PINK1 modulator -0.9% and A549 viability 0.1%.
For O=C(/C=C/c1ccc(Br)o1)Nc1nccs1 the results were Nrf2 ARE act 6.31µM*, Epigenetic derep -2.1%, Nrf2 inh inconclusive, PINK1 modulator 3.5% and A549 viability 1.5%.
COc1cc(C=CC(=O)c2cc(OC)c(OC)c(OC)c2)cc(OC)c1OC was read as Nrf2 ARE act -3.3%, Nrf2 inh 23.1µM*, PINK1 modulator -2.0% and A549 viability inconclusive.
Screening c1coc(CNc2nc[n+]3c4c2ncn4CC3)c1 returned Nrf2 inh 7.3%, PINK1 modulator 2.0% and A549 viability -0.8%.
For CCOC(=O)/C(C#N)=C/c1ccc(-c2ccsc2C(=O)OC)o1 the results were Nrf2 ARE act 4.4%, Epigenetic derep 0.0%, Nrf2 inh -15.7% and PINK1 modulator 25.1µM*.
CSc1ccc(CN(C)C(=O)CNC(=O)c2sc3ccccc3c2Cl)cc1 was read as Nrf2 ARE act 0.5%, Nrf2 inh 10.3µM*, PINK1 modulator 0.2% and A549 viability inconclusive.
C[n+]1c2n(c3ccccc31)N=C(c1ccc(Cl)cc1)CS2 was read as Nrf2 ARE act inconclusive, Epigenetic derep -1.1%, Nrf2 inh inconclusive and PINK1 modulator inconclusive.
Oc1ccc(/C=C/c2ccc3ccccc3n2)cc1 was read as Nrf2 ARE act 0.2%, Epigenetic derep -0.4%, Nrf2 inh 11.0%, PINK1 modulator 2.9% and A549 viability -7.8%.
COc1ccc(C/C(N)=N/OC(=O)C(c2ccccc2)c2ccccc2)cc1OC was read as Nrf2 ARE act 10.8%, Epigenetic derep -0.9%, Nrf2 inh 23.1µM* and A549 viability -7.2%.
COC(=O)CCN(C(=O)c1ccc(N2CCCCC2)c([N+](=O)[O-])c1)c1ccccn1 was read as Nrf2 ARE act 0.3%, Epigenetic derep -1.3%, Nrf2 inh -4.1%, PINK1 modulator 7.0% and A549 viability -2.2%.
`COc1ccc(CN(C)C(=O)Cc2ccc(OC)c(S(=O)(=O)N3CCOCC3)c2)cc1OC` gave Nrf2 ARE act -0.8%, Nrf2 inh 19.1%, PINK1 modulator 3.0% and A549 viability -2.2%.
`COCc1nnc(NC(=O)c2cc(Cl)ccc2OC)s1` gave Nrf2 ARE act 12.6µM*, Epigenetic derep -7.9%, Nrf2 inh 27.0% and PINK1 modulator 0.0%.
Screening CC(C)C(=O)N1CCN(c2nc(-c3ccccc3)c3c(c2C#N)CCCC3)CC1 returned Nrf2 ARE act 3.2%, Epigenetic derep 0.8%, Nrf2 inh 11.6µM*, PINK1 modulator -6.7%[38.3 µM] and A549 viability inconclusive.
`Cn1ccnc1C1CCCCN1C(=O)CN1Cc2ccccc2OC(c2ccccc2F)C1` (configuration not stated) gave PINK1 modulator 0.4%.
`O=C(Nc1cccc(Br)c1)c1ccc(Cl)c(S(=O)(=O)N2CCOCC2)c1` gave Nrf2 ARE act -0.7%, Epigenetic derep -1.2%, Nrf2 inh 10.3µM*, PINK1 modulator 2.4%[38.3 µM] and A549 viability inconclusive.
Screening COc1ccc(NC(=O)c2cc(C)on2)cc1OC returned Nrf2 ARE act -0.3%, Epigenetic derep 0.0%, Nrf2 inh 21.4%, PINK1 modulator 12.6µM* and A549 viability 0.0%[1.84 µM].
Cc1ccccc1CC1(CO)CCCN(C(=O)c2ccccc2Cl)C1 (configuration not stated) was read as Nrf2 ARE act 0.5%, Epigenetic derep 0.2%, Nrf2 inh -13.7%, PINK1 modulator 3.9% and A549 viability 0.0%.
For Cc1ccc(S(=O)(=O)NCc2ccccn2)c(C)c1C the results were Nrf2 ARE act -0.4%, Nrf2 inh -3.1%, PINK1 modulator 0.5% and A549 viability -0.2%.
For CCn1cc(CN2CCOc3ccc(C(O)C4CCCCC4)cc3C2)c(C)n1 (configuration not stated) the results were PINK1 modulator 0.0%.
CCC1CN(CCNC(=O)c2ccc(C#CC(C)(C)O)cc2)Cc2cc(OC)ccc2O1 (configuration not stated) was read as PINK1 modulator 0.3%.
Screening O=S(c1ccccc1)c1ccc2nnnn2n1 (configuration not stated) returned Epigenetic derep -1.6%.
For COc1ccc(-n2c(CC3C(=O)N(C)c4ccc(C)cc43)nc3ccccc3c2=O)cc1 (configuration not stated) the results were Nrf2 ARE act 9.2%, Epigenetic derep -2.0%, Nrf2 inh 9.5%, PINK1 modulator 5.2% and A549 viability -0.1%.
`Cc1c(C(=O)N2CCCCCC2)sc2ncnc(NCC3CCCO3)c12` (configuration not stated) gave PINK1 modulator -0.5%.
`O=C(NCc1ccc(Cl)cc1)c1cccnc1` gave Nrf2 ARE act -0.5%, Epigenetic derep -1.8%, Nrf2 inh -26.0%, PINK1 modulator 0.3% and A549 viability -1.2%.
